The source of these data is PubChem BioAssay AID898 (University of Pittsburgh Molecular Library Screening Center, 2007).

The campaign covered roughly 140,000 compounds. About 220 (0.16%) were called active. What follows is part of a selection rich in actives, with near analogues and random picks from the rest. A number with no mark means an inactive call. Cut-off read from the data, not from the text of the source: active = inhibition above about 50%; inactive = the rest.

The test system of this test is YopH tyrosine phosphatase [Yersinia enterocolitica]. Briefly: YopH tyrosine phosphatase inhibitors, primary screen, biochemical, fluorescence Ex485/Em525 (AID 898). Conditions: stronger effect = higher value, concentration not given here.
In general, inhibition refers to the drop in the measured response relative to a control, in per cent. Take `CCOC(=O)c1c(C)[nH]c(=S)c(C#N)c1-c1ccccc1`: the inhibition is -37.4%.
The same measure for `COc1ccc2c(CC(=O)OCC(=O)Nc3ccccc3[N+](=O)[O-])coc2c1`: -29.4%; for `COC(C(=O)Nc1ccc(C(C)=O)cc1)c1ccccc1` (configuration not stated): -28.2%; for `O=C(COC(=O)Cc1ccc(Br)cc1)Nc1c(F)c(F)c(F)c(F)c1F`: -9.87%.
The same measure for `S=C(NCCc1ccccc1)NCC1CCCO1` (configuration not stated): -37.5%; for `CCOC(=O)c1c(C)[nH]c2c1-c1ccccc1C(=O)C2=O`: 78.7% (active).
Turning to `Cc1ccc(-c2cc(C(=O)N/N=C/C=C/c3ccccc3)n[nH]2)o1`, the inhibition is -23%.
Turning to `CC(C)CNC(=O)COC(=O)c1ccccc1OCC(=O)Nc1ccc(Br)cc1`, the inhibition is -23.1%.
The same measure for `COc1ccc(OC)c(C(=O)CSc2nnc(-c3cccs3)o2)c1`: -17.3%.
The same measure for `O=[N+]([O-])c1ccc(N2CCNCC2)cc1NCc1cccnc1`: -24.3%; for `C/C(=N/NC(=S)Nc1ccccc1)c1ccc2c(c1)OCO2`: -22.5%; for `Cc1ccc(C(=O)Oc2coc(CSc3nnc(NC(=O)c4cccs4)s3)cc2=O)cc1C`: 0.04%.
The same measure for `CCCCN(C)c1ccc([N+](=O)[O-])cc1`: -11%; for `COc1cc(/C=N/NC(=O)CCc2n[nH]c(=O)[nH]c2=O)ccc1O`: -11.1%; for `COC(=O)/C=C\C(=O)Nc1cccc([N+](=O)[O-])c1`: -15.7%.
With `CC(=O)c1ccc(NC(=S)NC(=O)CC(C)C)cc1`, the inhibition was -2.98%.
Under `CC(NC(=O)C(=O)NN=C1CCC(C(C)(C)C)CC1)c1ccccc1` (configuration not stated) stands -22%.
`CN(C)CCNC(=O)Cc1ccc([N+](=O)[O-])cc1`: the inhibition was -24.9%.
Under `CCOC(=O)c1csc(NC(=O)Nc2cccc(OC)c2)n1` stands -29.1%; under `CC(C)(C)C(=O)N1CCC[C@@]1(CO)C(=O)O`, -12.8%; under `O=C(COC(=O)/C=C/c1ccc(S(=O)(=O)N2CCCCCC2)cc1)NCc1ccccc1Cl`, -43.5%.
The same measure for `NNc1nc2c(Cl)cccc2s1`: -22%.
As for `COc1ccc(-c2cc(C(F)(F)F)nc(SCC(=O)Nc3ccc4c(c3)OCO4)n2)cc1OC`, the inhibition was -21.2%.
Consider `CCCOc1ccc(NC(=O)C2OC3OC(C)(C)OC3C3OC(C)(C)OC23)cc1` (configuration not stated), for which the inhibition was -26.3%.
Under `Cc1ccc(N(Cc2cc3ccccc3[nH]c2=O)C(=O)c2cccs2)cc1` stands -10.8%.
Under `O=C(COc1nc2ccccc2nc1N1CCOCC1)NCC(F)(F)F` stands -21.6%.
Under `CCCC(NC(=O)c1ccco1)c1nc2ccccc2[nH]1` (configuration not stated) stands -24.8%; under `COC(=O)c1nc2ccccc2s1`, -16.5%; under `Cc1ccc2[nH]cc(CCCN3C(=O)c4ccccc4C3=O)c2c1`, -23.7%.
With `Cc1ccc(C(C[N+](=O)[O-])c2c(C)cc3ccccn23)cc1` (configuration not stated), the inhibition was -23.1%.
As to `CC(=O)NC1C(OCc2ccccc2)OC(COC(C)=O)C(OC(C)=O)C1OC(C)=O` (configuration not stated), the inhibition was -23.9%.
The same measure for `CCCCC(CC(C)O)c1n[nH]c(=S)n1-c1ccccc1` (configuration not stated): -33.5%.
